Several values for one entry are separate records, joined by “and”; a condition that tells them apart may be missing. Equal values may be shown once. The whole screen tested about 5,500 compounds, of which about 2,000 (36%) were called active. Roughly 18% stayed inconclusive and do not appear here. Cut-off read from the data, not from the text of the source: active = normalized growth mostly below about 0.91 (no sharp cut-off); inconclusive = no clear call, values can overlap the other calls; inactive = mostly above about 0.92. This is one part of the list.
Experiment: chemical genetic growth profiling, strain panel (AID 1159580);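 note: tested at 20 µM; growth read once vehicle control cultures reached saturation at 30 °C; 1 = growth at the plate median or of vehicle wells; lower values mean less growth of the strain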
Conditions: S. cerevisiae deletion strains, growth OD

Measured: normalized growth

O=C(CCBr)N1CCN(C(=O)CCBr)CC1
inactive: locus YAL013W, strain DEP1, stronger effect = lower value 1 | locus YAL021C, strain ccr4, stronger effect = lower value 1.02 | locus YAL026C, strain drs2, stronger effect = lower value 1.01 | locus YAL030W, strain snc1, stronger effect = lower value 1.02 | locus YBL061C, strain skt5, stronger effect = lower value 1.02 | locus YBR009C, strain hhf1, stronger effect = lower value 1.02 | locus YBR021W, strain FUR4, stronger effect = lower value 0.998 | locus YBR023C, strain chs3, stronger effect = lower value 1.03 | locus YBR171W, strain sec66, stronger effect = lower value 1.04 | locus YBR229C, strain ROT2, stronger effect = lower value 1 | locus YBR231C, strain swc5, stronger effect = lower value 1.02 | locus YBR279W, strain paf1, stronger effect = lower value 1.02 | locus YCL011C, strain gbp2, stronger effect = lower value 1.02 | locus YCL016C, strain dcc1, stronger effect = lower value 1.02 | locus YCL029C, strain bik1, stronger effect = lower value 1 | locus YCL061C, strain MRC1, stronger effect = lower value 1.01 | locus YCL069W, strain vba3, stronger effect = lower value 1.02 | locus YCR088W, strain abp1, stronger effect = lower value 1.01 | locus YDL005C, strain med2, stronger effect = lower value 1.02 | locus YDL035C, strain GPR1, stronger effect = lower value 1.01 | locus YDL040C, strain nat1, stronger effect = lower value 1.02 | locus YDL074C, strain BRE1, stronger effect = lower value 1 | locus YDL101C, strain DUN1, stronger effect = lower value 1.01 | locus YDL134C, strain PPH21, stronger effect = lower value 1.01 | locus YDL185W, strain tfp1, stronger effect = lower value 0.988 | locus YDL192W, strain arf1, stronger effect = lower value 1.01 | locus YDR001C, strain nth1, stronger effect = lower value 1.01 | locus YDR069C, strain doa4, stronger effect = lower value 1.02 | locus YDR101C, strain arx1, stronger effect = lower value 1.01 | locus YDR137W, strain rgp1, stronger effect = lower value 1.05 | locus YDR159W, strain sac3, stronger effect = lower value 1.01 | locus YDR162C, strain NBP2, stronger effect = lower value 1.01 | locus YDR195W, strain ref2 1.02 | locus YDR297W, strain sur2, stronger effect = lower value 1.02 | locus YDR318W, strain mcm21, stronger effect = lower value 0.996 | locus YDR334W, strain swr1, stronger effect = lower value 1.02 | locus YDR335W, strain msn5, stronger effect = lower value 1.02 | locus YDR388W, stronger effect = lower value 0.995 | locus YDR392W, strain spt3, stronger effect = lower value 1.03 | locus YDR502C, strain sam2, stronger effect = lower value 0.998 | locus YEL003W, strain gim4, stronger effect = lower value 1.02 | locus YEL037C, strain rad23, stronger effect = lower value 1.01 | locus YEL061C, strain CIN8 (second series), stronger effect = lower value 1.02 | locus YEL061C, strain CIN8, stronger effect = lower value 1 | locus YER015W, strain faa2, stronger effect = lower value 1.02 | locus YER016W, strain bim1, stronger effect = lower value 1.02 | locus YER110C, stronger effect = lower value 0.993 | locus YER111C, strain swi4, stronger effect = lower value 1.02 | locus YER155C, strain BEM2 (second series), stronger effect = lower value 1.02 | locus YER155C, strain BEM2, stronger effect = lower value 1.01 | locus YER167W, strain BCK2, stronger effect = lower value 1.01 | locus YFR010W, strain ubp6, stronger effect = lower value 1.01 | locus YGL078C, strain dbp3, stronger effect = lower value 0.995 | locus YGL086W, strain mad1, stronger effect = lower value 0.991 | locus YGL167C, strain pmr1, stronger effect = lower value 1.02 | locus YGL173C, strain kem1, stronger effect = lower value 1.02 | locus YGL227W, strain vid30, stronger effect = lower value 1.02 | locus YGL240W, strain doc1, stronger effect = lower value 1.02 | locus YGL248W, strain PDE1, stronger effect = lower value 1 | locus YGL253W, strain hxk2, stronger effect = lower value 1 | locus YGR135W, strain pre9, stronger effect = lower value 0.99 | locus YGR229C, strain SMI1, stronger effect = lower value 0.99 | locus YGR252W, strain gcn5, stronger effect = lower value 0.934 | locus YHR013C, strain ard1, stronger effect = lower value 1.04 | locus YHR027C, strain rpn1, stronger effect = lower value 1.01 | locus YHR030C, strain SLT2, stronger effect = lower value 1.01 and 1 | locus YHR079C, strain IRE1 (second series), stronger effect = lower value 0.995 | locus YHR079C, strain IRE1, stronger effect = lower value 0.997 | locus YHR094C, strain hxt1, stronger effect = lower value 0.996 | locus YHR129C, strain ARP1, stronger effect = lower value 1.01 | locus YHR142W, strain chs7, stronger effect = lower value 1.02 | locus YHR200W, strain rpn10, stronger effect = lower value 0.994 | locus YIL066C, strain RNR3, stronger effect = lower value 1.02 | locus YIL073C, strain SPO22, stronger effect = lower value 1.04 | locus YIL125W, strain kgd1, stronger effect = lower value 0.987 | locus YIR030C, strain dcg1, stronger effect = lower value 1 | locus YJL092W, strain hpr5, stronger effect = lower value 1.01 | locus YJL095W, strain BCK1 (second series), stronger effect = lower value 1.01 | locus YJL095W, strain BCK1, stronger effect = lower value 1.01 and 0.998 | locus YJL115W, strain asf1, stronger effect = lower value 1 | locus YJL129C, strain trk1, stronger effect = lower value 1.02 | locus YJL134W, strain LCB3, stronger effect = lower value 1.01 | locus YJL154C, strain vps35, stronger effect = lower value 1.02 | locus YJL164C, strain tpk1, stronger effect = lower value 1.02 | locus YJL166W, strain qcr8, stronger effect = lower value 1.02 | locus YJL168C, strain set2, stronger effect = lower value 0.998 | locus YJL187C, strain SWE1 (second series), stronger effect = lower value 1.02 | locus YJL187C, strain SWE1, stronger effect = lower value 1.02 | locus YJR043C, strain POL32, stronger effect = lower value 1.01

From PubChem BioAssay AID1159580 (chemical genetic matrix, 2015)
